# Source: PubChem
# INS-1E GSIS act – GLuc luminescence reporter in INS-1E cells, primary screen for activators of glucose-dependent secretion of insulin | AID 743287 | INS-1E GLuc reporter insulin secretion, 2-3 h | 0.61% of 370,000 active | activation, % at 16.6 µM;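 active = lowest replicate activation of at least 40%, so every replicate reaches that level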;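 also: 0% = median of neutral control wells and 100% = median of IBMX positive control wells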
# ABCB6 inh MLPCN – human ABCB6 transporter inhibition. fluorescence ratio to DMSO, % at 10 µM. 0.19% of 360,000 active. K562-ABCB6 porphyrin accumulation, flow cytometry, 1 h; hits give low values;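 active = fluorescence ratio to DMSO below 75%, the collection mean minus 3 SD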;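 also: signal is porphyrin accumulated inside mitochondria; 100% equals median channel fluorescence of DMSO control wells; lower ratio means ABCB6 inhibition with less porphyrin fluorescence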
# NRP1-CendR mod – alters CendR peptide binding to human NRP-1 | O14786 | FAM-RPARPAR peptide binding to NRP-1, fluorescence polarization | inhibition, % at 25 µM | 0.85% of 360,000 active | AID 602438;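 active = inhibition or corrected inhibition above about 18%, plus a signal ratio from 0.5 to 1.5, limit read from the data, passing the limit was not always enough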
# Target sequence (O14786 whole entry, looked up): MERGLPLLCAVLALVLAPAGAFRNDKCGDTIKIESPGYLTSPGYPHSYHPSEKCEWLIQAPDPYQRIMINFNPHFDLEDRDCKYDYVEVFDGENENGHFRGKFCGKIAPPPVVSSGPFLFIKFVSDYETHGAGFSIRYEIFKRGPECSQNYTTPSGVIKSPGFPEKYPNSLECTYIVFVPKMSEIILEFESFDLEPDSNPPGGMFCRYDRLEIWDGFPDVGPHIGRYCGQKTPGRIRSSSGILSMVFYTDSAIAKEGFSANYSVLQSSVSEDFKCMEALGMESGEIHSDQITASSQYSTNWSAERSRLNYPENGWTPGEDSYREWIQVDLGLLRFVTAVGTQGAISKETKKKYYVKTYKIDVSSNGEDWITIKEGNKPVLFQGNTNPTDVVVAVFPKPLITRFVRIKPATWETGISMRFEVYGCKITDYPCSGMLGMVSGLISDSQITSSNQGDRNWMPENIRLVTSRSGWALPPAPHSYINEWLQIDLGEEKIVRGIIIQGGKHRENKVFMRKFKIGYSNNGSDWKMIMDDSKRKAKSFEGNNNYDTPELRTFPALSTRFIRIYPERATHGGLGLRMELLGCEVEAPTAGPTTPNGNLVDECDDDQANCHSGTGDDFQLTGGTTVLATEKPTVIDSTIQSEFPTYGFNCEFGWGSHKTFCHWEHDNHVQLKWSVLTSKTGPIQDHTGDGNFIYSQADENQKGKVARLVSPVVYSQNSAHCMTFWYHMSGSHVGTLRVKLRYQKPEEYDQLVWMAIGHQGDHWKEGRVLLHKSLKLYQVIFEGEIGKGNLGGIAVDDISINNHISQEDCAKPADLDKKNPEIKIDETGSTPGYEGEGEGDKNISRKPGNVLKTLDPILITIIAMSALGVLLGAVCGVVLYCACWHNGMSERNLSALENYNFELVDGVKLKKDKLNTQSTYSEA
# iPSC survival up – enhancers of human iPSC single-cell survival; hiPSC single-cell survival, ATPlite luminescence; 100% = ROCK inhibitor wells, 0% = DMSO; survival enhancement, % at 20 µM; 0.044% of 360,000 active; AID 602274; in the data active = survival enhancement above about 18%;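 also: cells exposed to compounds for 16 hours before the ATP read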
# ARNT-TACC3 inh – ARNT/TACC3 interaction disruption | Q9Y6A5 | AlphaScreen His-ARNT PAS-B/GST-TACC3 binding, luminescence; TACC3 fragment carries E629A point mutation | inhibition, % at 9.99 µM | 0.66% of 390,000 active;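 active = mean inhibition of replicates at least 50% and at least half of replicates each reaching 50%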;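 also: 0% = complete ARNT plus TACC3 wells and 100% = ARNT alone without TACC3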
# An asterisk follows results filed as active; · = no result shown; + = active, no number. An excerpt weighted towards active compounds, which were near 1.8% of everything screened.
SMILES,INS-1E GSIS act,ABCB6 inh MLPCN,NRP1-CendR mod,iPSC survival up,ARNT-TACC3 inh
O=C(C[n+]1ccccc1)N/N=C/c1cc(Br)ccc1O,13,98,-4,0,64*
O=[N+]([O-])c1cc(Cl)ccc1NCCNc1ncc(C(F)(F)F)cc1Cl,58*,94,-13,-2,2
C[C@H](CO)N1C[C@H](C)[C@H](CN(C)S(=O)(=O)c2ccccc2)Oc2ccc(NC(=O)CCC(F)(F)F)cc2C1=O,15,·,·,·,-15
O=C(NC12CC3CC(CC(C3)C1)C2)c1ccc(-c2ccccc2Cl)o1,-31,108,8,-1,+
O=C(O)C1=C(C2CCCCC2)C(=O)c2ccccc21,·,97,2,11,-4
CCNc1ccc(C(=O)N/N=C/c2c(C)nn(-c3ccccc3)c2N2CCCC2)cc1[N+](=O)[O-],46*,97,21,2,2
O=C(C[C@H]1CC[C@@H]2[C@H](COC[C@H](O)CN2C(=O)c2ccccc2F)O1)NCc1ccc(-c2ccccc2)cc1,-15,·,·,·,27
COc1ccccc1C(=O)NCCC(=O)N1CCCC(C(F)(F)F)C1 (centres undefined),3,97,-4,0,·
COc1ccc(CCN(C)C(=O)CCNS(=O)(=O)c2ccccc2C(F)(F)F)cc1OC,41*,99,-2,0,-6
COC(=O)c1ccc2c(c1)c(-c1ccccc1)c(-c1ccccc1)n2C,-5,108,32*,-1,-4
C[C@H](CO)N1C[C@H](C)[C@@H](CN(C)C(=O)NC2CCCC2)OCc2cnnn2CCCC1=O,2,·,·,·,·
COc1ccc(CCNC(=O)COC(=O)CSc2ccc(C(N)=O)cc2[N+](=O)[O-])cc1OC,46*,106,8,1,-4
CCN(CC)c1ccc2cc(C(C)=O)c(=O)oc2c1,-4,98,-40,0,·
CCOC(=O)c1c(CC(C)C)csc1NC=O,38,101,30*,-2,2
CC(=O)C1=C(c2ccccc2)N(C(C)=O)n2c(C)nnc2S1,-28,102,-20,-1,35*
CCOc1ncccc1C(=O)OCC(=O)NCCc1ccccc1,1,106,0,4,-6
COc1ccc(CNC(=O)c2cccnc2Sc2ccc(C)c(C)c2)cc1,-10,104,0,-2,·
C[C@H]1CCC[C@@]2(O[C@@H](CCO)C[C@@H](O)[C@@H]2O)O1,24,98,25*,0,-6
O=C(Cn1c(=O)c2c(ncn2C2CCCC2)n(Cc2ccccc2)c1=O)N1CCc2ccccc21,·,92,29*,-1,-1
COc1cc(C(O)c2nc3ccccc3n2C(C)C)cc(OC)c1OC (centres undefined),-5,101,-2,-1,50*
CCC(=O)Nc1nnc(Sc2ccc(N(C)C)cc2)s1,50*,104,-9,2,1
CCCN1[C@H](C(=O)NCCCN2CCOCC2)[C@@H](CO)[C@@H]2Cn3c(ccc(-c4ccccc4)c3=O)[C@@H]21,2,·,·,·,-4
CCOC(=O)/C(=C\C=C1/Sc2cc(OCC)c(OCC)cc2N1CC)C(C)=O,-10,116,121,4,51*
CCOC(=O)C1=C(COC(=O)Cc2ccc(Br)cc2)NC(=O)NC1C (centres undefined),33,104,12,0,0
Cc1ccc(S(=O)(=O)n2ccc3cccnc32)cc1,·,96,7,-2,-8
SMILES,INS-1E GSIS act,ABCB6 inh MLPCN,NRP1-CendR mod,iPSC survival up,ARNT-TACC3 inh
O=[N+]([O-])c1ccccc1NCCNc1ncc(C(F)(F)F)cc1Cl,-1,83,5,-1,·
O=C(Nc1ccc(C(=O)N2CCN(c3ccc(F)cc3)CC2)cc1)C1=CSCCO1,-6,104,-1,0,20
O=C(NC1Cc2ccccc2C1)[C@@H]1[C@@H](CO)[C@@H]2Cn3c(cccc3=O)[C@H]1N2C(=O)CC1CC1,4,·,·,·,3
N#CCS(=O)(=O)c1ccccc1,4,98,24*,0,0
CN(C)CC#Cc1ccc([C@@H]2[C@H]3CN(C(=O)Nc4cc(F)ccc4F)CCCCN3[C@H]2CO)cc1,36,·,·,·,-6
COc1ccc(CNC(=O)C[C@H]2C[C@@H]3c4cc(NC(=O)CC5CC5)ccc4O[C@@H]3[C@@H](CO)O2)cc1,-12,·,·,·,·
COc1ccc(-c2nnc3ccc(SCC(=O)NCc4ccco4)nn23)cc1OC,14,97,10,2,13
CC/C(O)=C1\C(=O)CC(C)(C)CC1=Nc1ccccc1C,73*,85,-10,1,-4
C[C@@H]1CN([C@H](C)CO)C(=O)c2cccc(NS(C)(=O)=O)c2O[C@H]1CN(C)C(=O)Nc1ccccc1,14,·,·,·,-2
Oc1cc(O)c(CN2CCOCC2)cc1CN1CCOCC1,-14,101,5,-3,·
COc1ccc(S(=O)(=O)N2CCN(Cc3cccc([N+](=O)[O-])c3)CC2)cc1,·,102,20*,0,3
CCC1C(=O)Nc2ccccc2N1C(=O)COc1ccccc1 (centres undefined),27,97,26*,0,-3
CCc1nc2n[nH]c(N)c2c2c1CCCC2,121*,95,9,10,-1
OCCN1CCN(C(=S)c2ccc(Cl)c(Cl)c2)CC1,·,89,10,-2,66*
C[C@@H]1CC=CC[C@H](c2ccccc2)NC(=O)[C@H](C)N(C)C(=O)c2ccccc2O1 (mixture of isomers),-2,·,·,·,·
O=C1Nc2ccccc2C12OCCO2,16,92,35*,1,3
COc1ccccc1Nc1nc(NCCO)nc(N2CCCC2)n1,22,87,-4,1,+
FC(F)(F)c1ccc(Cl)c(-n2c(Cc3cccs3)n[nH]c2=S)c1,41*,95,12,2,10
O=C(CSc1cccc2cccnc12)Nc1ccccc1F,-6,94,-8,-1,59*
CCCOC(=O)C1=C(C)NC2=C(C(=O)CCC2)C1c1ccc(N(C)C)cc1 (centres undefined),·,98,1,-2,1
CC(=O)N1N=C(c2ccccc2)OC12CCCC2,-3,100,12,3,2
CN1C(=O)c2cc(NC(=O)C3CCC3)ccc2OC[C@H]2O[C@H](CC(=O)NCCc3ccncc3)CC[C@@H]21,8,·,·,·,·
COc1cccc(CNc2nc3cc(-c4ccc(OC)cc4C)sc3c(=O)n2C)c1,-4,98,25*,0,·
COc1ccc(C(=O)NC(=S)NNC(=O)c2cnccn2)cc1OC,16,92,3,0,63*
COc1ccc(-c2ccc(C#N)c(SCC(=O)NCc3ccco3)n2)cc1OC,51*,103,-8,2,-9
COc1cc2c(cc1OC)C1=C(C#N)CC/C(=N\S(=O)(=O)c3cccc(Cl)c3)N1CC2,·,73*,-5,4,-1
